B1: EPB41L1, Q9H4G0 (peptide)
chain: LEAEVDFTVIGDYHGS
B2: KIAA1107, Q9UPP5 (peptide)
chain: ASPQGEWTILELETQH
B3: TRMT10B, Q6PF06 (peptide)
chain: LPEGFQLLQIDAEGEA
B4: SLC7A6OS, Q96CW6 (peptide)
chain: GNSGFQLLDLVHEEGE
B5: USP35, Q9P2H5 (peptide)
chain: LNVSSREEAFTDLSLA
B6: MS4A2, Q01362 (peptide)
chain: VPAFEVLEISPQEVSS
B7: ZNF419, Q96HQ0 (peptide)
chain: WEVVTSAIPRGAWHGA
B8: NLRP2, Q9NX02 (peptide)
chain: WTDLASIFGSNKDLMG
B9: STBD1, O95210 (peptide)
chain: DLNSQDRVDHEEWEMV
B10: MAP1S, Q66K74 (peptide)
chain: SLEPPSPFELLEPPTS
B11: PEG3, Q9GZU2 (peptide)
chain: DAGLGFVDLTDLTDHQ
B12: KIFC2, Q96AC6 (peptide)
chain: APELWTELTGLAASSE
B13: ATF7IP2, Q5U623 (peptide)
chain: AVQVPESFEHLPPLPE
B14: IRS4, O14654 (peptide)
chain: DSWGIIAEPRQSAFSN
B15: USP9X, Q93008 (peptide)
chain: AEESFTTLNVDIRNHQ
B16: WDR90, Q96KV7 (peptide)
chain: EPWAQLEASDIHTAAA
B17: BMP2K, Q9NSY1 (peptide)
chain: VPFTELVVQSITPHQS
B18: OSBPL6, Q9BZF3 (peptide)
chain: DSWEIIEGLKIGQTNV
B19: PRUNE2, Q8WUY3 (peptide)
chain: QAVTHDNEWEMLSPQP
B20: DOCK7, Q96N67 (peptide)
chain: HVRDAIRSYTEDWAIV
B21: NEDD4, P46934 (peptide)
chain: EPGWVVLDQPDAAAHL
B22: MAPK7, Q13164 (peptide)
chain: EYEIIETIGNGAYGVV
B23: DISP1, Q96F81 (peptide)
chain: MAMSNGNNDFVVLSNS
B24: ZNF878, C9JN71 (peptide)
chain: QEEWALLDPSQKNLYR
B25: RASAL3, Q86YV0 (peptide)
chain: DIGGFTLLDGKLVLLG
B26: NEDD4, P46934 (peptide)
chain: VDNRESSENWEIIRED
B27: TMEM132B, Q14DG7 (peptide)
chain: PHSHDWVWLGNEVELL
B28: ZNF469, Q96JG9 (peptide)
chain: AGHQLGLEADGHWGLL
B29: FRYL, O94915 (peptide)
chain: KPIKENIEESYVHLDI
B30: TSC1, Q92574 (peptide)
chain: PPAPLAHSDDYVHISL
B31: CLEC7A, Q9BXN2 (peptide)
chain: EDGYTQLHFDSQSNTR

Key:
[1] = biological target: MAP1LC3A 2-121, Q9H492
[2] = biological target: MAP1LC3B 2-119, Q9GZQ8

Binder	selected by phage display [1]	selected by phage display [2]
B1	confidence 2 (active)	–
B2	confidence 3 (active)	–
B3	confidence 2 (active)	–
B4	confidence 2 (active)	–
B5	confidence 3 (active)	–
B6	confidence 2 (active)	–
B7	confidence 2 (active)	–
B8	confidence 3 (active)	–
B9	confidence 4 (active)	–
B10	confidence 3 (active)	–
B11	confidence 3 (active)	–
B12	confidence 3 (active)	–
B13	confidence 4 (active)	–
B14	confidence 4 (active)	–
B15	confidence 2 (active)	–
B16	confidence 3 (active)	confidence 4 (active)

Binder	selected by phage display [1]	selected by phage display [2]
B17	confidence 3 (active)	–
B18	–	confidence 3 (active)
B19	–	confidence 4 (active)
B20	–	confidence 2 (active)
B21	–	confidence 4 (active)
B22	–	confidence 2 (active)
B23	–	confidence 2 (active)
B24	–	confidence 2 (active)
B25	–	confidence 4 (active)
B26	–	confidence 2 (active)
B27	–	confidence 2 (active)
B28	–	confidence 3 (active)
B29	–	confidence 3 (active)
B30	–	confidence 2 (active)
B31	–	confidence 2 (active)
